According to PubChem BioAssay AID1159580 (chemical genetic matrix, 2015):
Values joined by “and” are separate entries in the source; they are usually repeats but may differ in a detail not shown here. Identical values can stand only once. In all, about 5,500 compounds went through this assay and about 2,000 (36%) were called active. Another 18% or so got no clear call; they are omitted. No stated cut-off is given here; in the data, active means normalized growth mostly below about 0.91 (no sharp cut-off); inconclusive means no clear call, values can overlap the other calls; inactive means mostly above about 0.92. This is one part of the list.

Test: chemical genetic growth profiling, strain panel (AID 1159580);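 further: tested at 20 µM; growth read once vehicle control cultures reached saturation at 30 °C; 1 = growth at the plate median or of vehicle wells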
Conditions: S. cerevisiae deletion strains, growth OD

Measured: normalized growth

NC(=O)c1ccc[n+]([C@@H]2O[C@H](COP(=O)([O-])OP(=O)(O)OC[C@H]3O[C@@H](n4cnc5c(N)ncnc54)[C@H](O)[C@@H]3O)[C@@H](O)[C@H]2O)c1
inactive: locus YAL013W, strain DEP1, stronger effect = lower value 0.974 | locus YAL021C, strain ccr4, stronger effect = lower value 1.05 | locus YAL026C, strain drs2, stronger effect = lower value 1.04 | locus YAL030W, strain snc1, stronger effect = lower value 1.02 | locus YBL061C, strain skt5, stronger effect = lower value 1.03 | locus YBR009C, strain hhf1, stronger effect = lower value 1.05 | locus YBR021W, strain FUR4, stronger effect = lower value 0.996 | locus YBR023C, strain chs3, stronger effect = lower value 1.03 | locus YBR171W, strain sec66, stronger effect = lower value 1.06 | locus YBR229C, strain ROT2, stronger effect = lower value 0.949 | locus YBR231C, strain swc5, stronger effect = lower value 1.03 | locus YBR279W, strain paf1, stronger effect = lower value 1.02 | locus YCL011C, strain gbp2, stronger effect = lower value 1.04 | locus YCL016C, strain dcc1, stronger effect = lower value 1.04 | locus YCL029C, strain bik1, stronger effect = lower value 0.99 | locus YCL061C, strain MRC1, stronger effect = lower value 1.03 | locus YCL069W, strain vba3, stronger effect = lower value 1.03 | locus YCR088W, strain abp1, stronger effect = lower value 1.03 | locus YDL005C, strain med2, stronger effect = lower value 1.02 | locus YDL035C, strain GPR1, stronger effect = lower value 0.986 | locus YDL040C, strain nat1, stronger effect = lower value 1.03 | locus YDL074C, strain BRE1, stronger effect = lower value 1.03 | locus YDL101C, strain DUN1, stronger effect = lower value 0.987 | locus YDL134C, strain PPH21, stronger effect = lower value 0.978 | locus YDL185W, strain tfp1, stronger effect = lower value 0.994 | locus YDL192W, strain arf1, stronger effect = lower value 0.99 | locus YDR001C, strain nth1, stronger effect = lower value 1.02 | locus YDR069C, strain doa4, stronger effect = lower value 1.02 | locus YDR101C, strain arx1, stronger effect = lower value 1.01 | locus YDR137W, strain rgp1, stronger effect = lower value 1.07 | locus YDR150W, strain NUM1, stronger effect = lower value 0.965 | locus YDR159W, strain sac3, stronger effect = lower value 0.949 | locus YDR162C, strain NBP2, stronger effect = lower value 0.973 | locus YDR195W, strain ref2 1.08 | locus YDR297W, strain sur2, stronger effect = lower value 1.04 | locus YDR318W, strain mcm21, stronger effect = lower value 1.02 | locus YDR334W, strain swr1, stronger effect = lower value 1.02 | locus YDR335W, strain msn5, stronger effect = lower value 1.05 | locus YDR388W, stronger effect = lower value 0.99 | locus YDR392W, strain spt3, stronger effect = lower value 1.08 | locus YDR502C, strain sam2, stronger effect = lower value 0.992 | locus YEL003W, strain gim4, stronger effect = lower value 1.02 | locus YEL037C, strain rad23, stronger effect = lower value 1.03 | locus YEL061C, strain CIN8 (second series), stronger effect = lower value 1.02 | locus YEL061C, strain CIN8, stronger effect = lower value 0.981 | locus YER015W, strain faa2, stronger effect = lower value 1.04 | locus YER016W, strain bim1, stronger effect = lower value 1.04 | locus YER110C, stronger effect = lower value 0.973 | locus YER111C, strain swi4, stronger effect = lower value 1.03 | locus YER155C, strain BEM2 (second series), stronger effect = lower value 1.06 | locus YER155C, strain BEM2, stronger effect = lower value 0.99 | locus YER167W, strain BCK2, stronger effect = lower value 0.987 | locus YFR010W, strain ubp6, stronger effect = lower value 1.05 | locus YGL078C, strain dbp3, stronger effect = lower value 0.998 | locus YGL086W, strain mad1, stronger effect = lower value 0.992 | locus YGL167C, strain pmr1, stronger effect = lower value 1.04 | locus YGL173C, strain kem1, stronger effect = lower value 1.04 | locus YGL227W, strain vid30, stronger effect = lower value 1.03 | locus YGL240W, strain doc1, stronger effect = lower value 1.02 | locus YGL248W, strain PDE1, stronger effect = lower value 0.977 | locus YGL253W, strain hxk2, stronger effect = lower value 1.04 | locus YGR078C, strain PAC10, stronger effect = lower value 1.02 | locus YGR135W, strain pre9, stronger effect = lower value 1 | locus YGR229C, strain SMI1, stronger effect = lower value 1.02 | locus YGR252W, strain gcn5, stronger effect = lower value 0.913 | locus YHR013C, strain ard1, stronger effect = lower value 1.08 | locus YHR027C, strain rpn1, stronger effect = lower value 1.03 | locus YHR030C, strain SLT2, stronger effect = lower value 0.981 and 0.987 | locus YHR079C, strain IRE1 (second series), stronger effect = lower value 1 | locus YHR079C, strain IRE1, stronger effect = lower value 0.962 | locus YHR094C, strain hxt1, stronger effect = lower value 0.993 | locus YHR129C, strain ARP1, stronger effect = lower value 0.996 | locus YHR142W, strain chs7, stronger effect = lower value 1.09 | locus YHR200W, strain rpn10, stronger effect = lower value 0.994 | locus YIL066C, strain RNR3, stronger effect = lower value 0.982 | locus YIL073C, strain SPO22, stronger effect = lower value 0.985 | locus YIL125W, strain kgd1, stronger effect = lower value 0.986 | locus YIR030C, strain dcg1, stronger effect = lower value 0.988 | locus YJL092W, strain hpr5, stronger effect = lower value 1.02 | locus YJL095W, strain BCK1 (second series), stronger effect = lower value 1.02 | locus YJL095W, strain BCK1, stronger effect = lower value 1.03 and 0.983 | locus YJL115W, strain asf1, stronger effect = lower value 1.03 | locus YJL129C, strain trk1, stronger effect = lower value 1.06 | locus YJL134W, strain LCB3, stronger effect = lower value 0.977 | locus YJL154C, strain vps35, stronger effect = lower value 1.02 | locus YJL164C, strain tpk1, stronger effect = lower value 1.05 | locus YJL166W, strain qcr8, stronger effect = lower value 1.03 | locus YJL168C, strain set2, stronger effect = lower value 0.995 | locus YJL187C, strain SWE1 (second series), stronger effect = lower value 0.987 | locus YJR043C, strain POL32, stronger effect = lower value 1.02 | locus YJR066W, strain TOR1, stronger effect = lower value 0.943
